Records with an inconclusive call do not appear. Active and inactive are the calls of the source. Calls follow the shape of the dose curve; as a rule, active = well fitted curve in the direction sought with a large enough effect in the repeat runs; inconclusive = weak or mixed curves; inactive = no such curve, though single readings can be large; an effect the other way counts as inactive or inconclusive.
How the values were obtained:
[1] = Caspase-3/7 induction in HepG2 cells by small molecules, qHTS assay (AID 1346978); also: nearly all actives have a fitted effect of over 15% in size
Summary of the method: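 Wild-type HepG2 cells, 2,000/well, settled 5 hr at 37 C and 5% CO2, then compound-treated for 17 hr; caspase-3/7 activity read by luminescent Caspase-Glo 3/7 after 30 min at room temperature.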

[2] = Caspase-3/7 induction in CHO-K1 cells by small molecules, qHTS cell viability counter screen (AID 1346979); also: nearly all actives have a fitted effect of over 35% in size
Summary of the method: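 Wild-type CHO-K1 cells were seeded at 1,500 per well, rested 5hr at 37 C, then exposed to compounds in DMSO. After 16hr, CellTiter-Fluor reagent was added and fluorescence read 1hr later as the viability measure.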

[3] = Caspase-3/7 induction in CHO-K1 cells by small molecules, qHTS assay (AID 1346980); also: nearly all actives have a fitted effect of over 15% in size
Summary of the method: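 Wild-type CHO-K1 cells exposed to compounds for 17hr at 37 C, 5% CO2. Caspase-3/7 activity then measured by Caspase-Glo 3/7 luminescence after 30min at room temperature.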

[4] = Caspase-3/7 induction in HepG2 cells by small molecules, qHTS cell viability counter screen (AID 1346981); also: series mostly up to about 92 µM; nearly all actives have a fitted effect of over 30% in size
Summary of the method: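 Fluorescence read-out of live-cell protease activity (CellTiter-Fluor) after 1 hr with reagent. This was measured in the same wells as the caspase-3/7 luminescence, on HepG2 cells exposed to DMSO-dissolved compounds for 16 hr at 37 C.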

[5] = molecular target: Cytochrome P450 2D6 (Homo sapiens) (UniProt P10635); assay: Cytochrome P450 Family 2 Subfamily D Member 6 (CYP2D6) small molecule antagonists: luciferase reporter qHTS assay (AID 1671196); also: series mostly up to about 120 µM; nearly all actives have a fitted effect of over 50% in size
Cytochrome P450 2D6 (Homo sapiens), sequence (P10635 whole entry, looked up): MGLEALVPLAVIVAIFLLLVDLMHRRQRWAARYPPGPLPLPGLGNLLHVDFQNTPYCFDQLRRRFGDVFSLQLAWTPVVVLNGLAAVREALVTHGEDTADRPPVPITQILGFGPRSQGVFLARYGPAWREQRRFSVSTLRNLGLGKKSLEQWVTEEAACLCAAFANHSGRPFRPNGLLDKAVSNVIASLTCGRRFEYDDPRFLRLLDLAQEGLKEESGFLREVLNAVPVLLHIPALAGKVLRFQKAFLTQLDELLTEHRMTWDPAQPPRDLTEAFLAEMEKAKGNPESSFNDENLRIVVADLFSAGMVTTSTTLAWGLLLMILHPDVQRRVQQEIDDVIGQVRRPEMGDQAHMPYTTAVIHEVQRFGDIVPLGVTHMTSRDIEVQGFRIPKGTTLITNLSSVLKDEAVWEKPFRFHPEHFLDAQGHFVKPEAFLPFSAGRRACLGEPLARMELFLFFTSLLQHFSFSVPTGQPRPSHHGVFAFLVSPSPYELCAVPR
Summary of the method: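 Luminogenic proluciferin substrate, CYP2D6 enzyme; 10 min RT preincubation with compound, NADPH regeneration system added, 1 h RT. Stop/detection reagent, 20 min RT, luminescence read (RLU). Signal proportional to CYP activity.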

[6] = molecular target: Cytochrome P450 2C19 (Homo sapiens) (UniProt P33261); assay: Cytochrome P450 Family 2 Subfamily C Member 19 (CYP2C19) small molecule antagonists: luciferase reporter qHTS assay (AID 1671197); also: nearly all actives have a fitted effect of over 65% in size; also: potency is read from the fitted curve at half-maximal effect; as to activity change, negative = inhibition: series mostly up to about 120 µM
Cytochrome P450 2C19 (Homo sapiens), sequence (P33261 whole entry, looked up): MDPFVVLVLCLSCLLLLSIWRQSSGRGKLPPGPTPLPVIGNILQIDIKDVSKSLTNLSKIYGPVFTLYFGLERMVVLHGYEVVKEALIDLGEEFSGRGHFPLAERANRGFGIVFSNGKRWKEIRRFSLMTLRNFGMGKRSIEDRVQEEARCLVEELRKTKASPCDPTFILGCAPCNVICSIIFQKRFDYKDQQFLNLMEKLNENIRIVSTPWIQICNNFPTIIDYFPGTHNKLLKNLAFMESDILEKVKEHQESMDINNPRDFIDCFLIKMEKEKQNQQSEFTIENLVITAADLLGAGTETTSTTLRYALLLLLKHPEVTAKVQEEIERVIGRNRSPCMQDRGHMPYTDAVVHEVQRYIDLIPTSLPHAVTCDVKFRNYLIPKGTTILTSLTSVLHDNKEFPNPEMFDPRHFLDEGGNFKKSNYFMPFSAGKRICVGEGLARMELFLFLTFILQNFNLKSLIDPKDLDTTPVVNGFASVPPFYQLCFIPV
Summary of the method: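 Inhibition of CYP2C19 was scored from loss of luminescence in a P450-Glo proluciferin substrate assay, NADPH-started and run 1 h at 37C, with ketoconazole as positive control.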

[7] = molecular target: Cytochrome P450 2C9 (Homo sapiens) (UniProt P11712); assay: Cytochrome P450 Family 2 Subfamily C Member 9 (CYP2C9) small molecule antagonists: luciferase reporter qHTS assay (AID 1671198); also: nearly all actives have a fitted effect of over 50% in size; also: potency is read from the fitted curve at half-maximal effect; as to activity change, negative = inhibition: series mostly up to about 120 µM
Cytochrome P450 2C9 (Homo sapiens), sequence (P11712 whole entry, looked up): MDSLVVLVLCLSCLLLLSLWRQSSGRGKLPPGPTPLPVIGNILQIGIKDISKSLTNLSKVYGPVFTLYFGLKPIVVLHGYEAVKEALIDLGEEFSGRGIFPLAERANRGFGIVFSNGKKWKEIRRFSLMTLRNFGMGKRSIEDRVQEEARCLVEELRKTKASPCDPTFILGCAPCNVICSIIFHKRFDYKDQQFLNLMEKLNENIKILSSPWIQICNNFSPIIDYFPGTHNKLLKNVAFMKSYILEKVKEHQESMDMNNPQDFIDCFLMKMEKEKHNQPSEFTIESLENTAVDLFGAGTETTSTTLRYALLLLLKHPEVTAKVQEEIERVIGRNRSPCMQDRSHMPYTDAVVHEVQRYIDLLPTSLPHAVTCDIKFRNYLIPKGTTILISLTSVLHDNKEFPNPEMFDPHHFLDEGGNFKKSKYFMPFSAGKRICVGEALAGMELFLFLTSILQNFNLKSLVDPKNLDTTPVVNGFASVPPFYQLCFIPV
Summary of the method: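 P450-Glo proluciferin substrate with CYP2C9 enzyme; 10 min RT preincubation, then NADPH regeneration 1 h at 37C; luciferin detection reagent 20 min RT, luminescence in relative luminescence units.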

[8] = molecular target: Voltage-gated inwardly rectifying potassium channel KCNH2 (Homo sapiens) (UniProt Q12809); assay: Human Ether-a-go-go-Related Gene (hERG) channel small molecule antagonists: fluorescence cell-based qHTS assay (AID 1671200); also: nearly all actives have a fitted effect of over 50% in size; also: potency is read from the fitted curve at half-maximal effect;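 as to activity change, negative = inhibition: hERG-expressing U2OS cells given a thallium stimulus after FluxOR II dye loading; series mostly up to about 77 µM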
Voltage-gated inwardly rectifying potassium channel KCNH2 (Homo sapiens), sequence (Q12809 whole entry, looked up): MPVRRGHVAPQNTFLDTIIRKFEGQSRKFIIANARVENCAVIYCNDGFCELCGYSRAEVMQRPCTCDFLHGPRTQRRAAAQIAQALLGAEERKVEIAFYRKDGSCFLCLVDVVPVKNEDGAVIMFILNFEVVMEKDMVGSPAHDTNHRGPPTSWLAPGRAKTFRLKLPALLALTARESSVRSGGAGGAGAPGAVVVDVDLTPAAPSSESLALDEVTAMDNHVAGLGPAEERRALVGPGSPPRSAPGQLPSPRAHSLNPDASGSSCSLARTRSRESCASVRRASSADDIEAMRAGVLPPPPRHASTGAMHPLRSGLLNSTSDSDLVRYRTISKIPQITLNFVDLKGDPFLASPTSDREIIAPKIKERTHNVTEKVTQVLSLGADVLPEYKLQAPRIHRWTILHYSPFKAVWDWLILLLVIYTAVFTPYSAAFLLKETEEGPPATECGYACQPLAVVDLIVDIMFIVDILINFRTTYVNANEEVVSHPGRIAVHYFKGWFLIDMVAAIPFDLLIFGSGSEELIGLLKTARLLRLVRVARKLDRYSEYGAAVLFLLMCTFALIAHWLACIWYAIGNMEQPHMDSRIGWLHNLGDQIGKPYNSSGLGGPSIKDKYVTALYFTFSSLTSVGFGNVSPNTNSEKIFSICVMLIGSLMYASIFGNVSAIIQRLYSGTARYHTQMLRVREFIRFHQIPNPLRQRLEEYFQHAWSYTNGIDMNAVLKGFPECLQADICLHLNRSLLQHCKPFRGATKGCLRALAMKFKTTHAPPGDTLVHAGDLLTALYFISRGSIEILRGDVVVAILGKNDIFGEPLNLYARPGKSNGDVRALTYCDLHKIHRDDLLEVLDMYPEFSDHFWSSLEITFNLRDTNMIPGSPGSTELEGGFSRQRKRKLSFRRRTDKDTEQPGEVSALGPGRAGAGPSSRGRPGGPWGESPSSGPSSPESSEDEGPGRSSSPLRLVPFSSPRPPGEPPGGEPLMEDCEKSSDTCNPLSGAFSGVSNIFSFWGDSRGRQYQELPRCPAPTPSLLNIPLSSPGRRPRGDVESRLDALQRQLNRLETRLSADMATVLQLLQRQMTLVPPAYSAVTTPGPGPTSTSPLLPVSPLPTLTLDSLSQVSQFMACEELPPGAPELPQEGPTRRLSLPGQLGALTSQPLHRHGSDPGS
Summary of the method: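 U2OS cells expressing the channel were plated at 1000 cells/well, incubated overnight at 37 C, then loaded with FluxOR II thallium-sensitive dye for 1 h at room temperature in the dark, with a further 10 min at room temperature before stimulation.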

[9] = molecular target: Cytochrome P450 3A4 (Homo sapiens) (UniProt P08684); assay: Cytochrome P450 Family 3 Subfamily A Member 4 (CYP3A4) small molecule antagonists: luciferase reporter qHTS assay (AID 1671201); also: series mostly up to about 120 µM; nearly all actives have a fitted effect of over 50% in size
Cytochrome P450 3A4 (Homo sapiens), sequence (P08684 whole entry, looked up): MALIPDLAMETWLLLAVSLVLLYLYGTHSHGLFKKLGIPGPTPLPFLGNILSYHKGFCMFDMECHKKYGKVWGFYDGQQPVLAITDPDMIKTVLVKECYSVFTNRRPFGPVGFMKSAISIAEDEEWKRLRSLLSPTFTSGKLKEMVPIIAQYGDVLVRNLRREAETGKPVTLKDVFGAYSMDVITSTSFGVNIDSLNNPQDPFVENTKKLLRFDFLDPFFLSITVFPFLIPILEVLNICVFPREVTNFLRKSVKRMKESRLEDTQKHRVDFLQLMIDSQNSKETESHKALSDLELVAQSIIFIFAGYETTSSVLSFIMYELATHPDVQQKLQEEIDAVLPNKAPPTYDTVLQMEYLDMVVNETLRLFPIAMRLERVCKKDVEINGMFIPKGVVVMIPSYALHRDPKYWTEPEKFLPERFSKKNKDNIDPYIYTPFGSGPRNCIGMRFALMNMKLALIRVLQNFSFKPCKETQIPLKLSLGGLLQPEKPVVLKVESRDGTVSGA
Summary of the method: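 P450-Glo CYP3A4 system with proluciferin substrate; compounds preincubated 10 min RT with enzyme-substrate mix, then NADPH regeneration added for 1 h RT. Detection reagent 20 min, luminescence read as relative luminescence units.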

[10] = molecular target: Cytochrome P450 1A2 (Homo sapiens) (UniProt P05177); assay: Cytochrome P450 Family 1 Subfamily A Member 2 (CYP1A2) small molecule antagonists: luciferase reporter qHTS assay (AID 1671199); also: nearly all actives have a fitted effect of over 50% in size; also: potency is read from the fitted curve at half-maximal effect; as to activity change, negative = inhibition: series mostly up to about 120 µM
Cytochrome P450 1A2 (Homo sapiens), sequence (P05177 whole entry, looked up): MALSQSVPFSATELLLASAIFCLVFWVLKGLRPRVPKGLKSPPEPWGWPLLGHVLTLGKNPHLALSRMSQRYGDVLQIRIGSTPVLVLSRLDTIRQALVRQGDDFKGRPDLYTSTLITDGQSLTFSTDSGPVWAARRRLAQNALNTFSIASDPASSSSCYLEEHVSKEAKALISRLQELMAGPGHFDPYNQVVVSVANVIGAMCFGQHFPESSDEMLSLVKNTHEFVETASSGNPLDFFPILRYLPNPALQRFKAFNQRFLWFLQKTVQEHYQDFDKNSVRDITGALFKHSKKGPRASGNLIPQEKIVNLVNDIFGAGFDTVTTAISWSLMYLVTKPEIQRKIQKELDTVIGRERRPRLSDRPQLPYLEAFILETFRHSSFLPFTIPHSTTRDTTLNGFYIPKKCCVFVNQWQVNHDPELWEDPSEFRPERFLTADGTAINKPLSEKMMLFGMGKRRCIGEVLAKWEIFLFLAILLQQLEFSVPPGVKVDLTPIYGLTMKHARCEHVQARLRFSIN
Summary of the method: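 Luminescence readout (relative luminescence units) after luciferin detection reagent, 20 min RT. Preceded by 1 h room-temperature CYP1A2 reaction with NADPH regeneration solution following 10 min compound preincubation with enzyme and proluciferin substrate. Furafylline positive control.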
% is scaled to controls: 0 for no effect and ±100 for the full control effect.

C=Cc1ccc(OC(C)=O)cc1
inactive: Potency [1] | Potency [2] | outcome [3] | Potency [4] | Potency [5] | Potency [6] | Potency [7] | Potency [8] | Potency [9]

OCC(CO)n1cnc(-c2ccc(F)cc2)c1-c1ccnc(Oc2ccccc2)n1
active: Potency [6] 31.7 µM | Potency [7] 35.6 µM
inactive: Potency [1] | Potency [2] | outcome [3] | Potency [4] | Potency [10] | Potency [8] | Potency [9]

CC1=CC[C@@H]2C[C@H]1C2(C)C
inactive: caspase activation [1] -0.809% [at 19 µM] | activity change, negative = cytotoxicity [2] -0.814% [at 19 µM] | caspase-3/7 activation [3] 0.0875% [at 19 µM] | activity change, negative = cytotoxicity [4] -0.185% [at 19 µM] | activity change, negative = inhibition [5] -8.83% [at 23.6 µM] | activity change, negative = inhibition [6] -6.89% [at 23.6 µM] | activity change, negative = inhibition [10] -16.3% [at 23.6 µM]

COc1cc(NS(=O)(=O)c2ccc(N)cc2)nc(C)n1
inactive: Potency [1] | Potency [2] | outcome [3] | Potency [4] | Potency [5] | Potency [6] | Potency [7] | Potency [10] | Potency [8] | Potency [9]

CC(C)(C)C1(CCc2ccc(Cl)cc2)CO1 (configuration not stated)
inactive: Potency [1] | Potency [2] | outcome [3] | Potency [4] | Potency [9]
active: Potency [6] 1.26 µM | Potency [10] 20 µM | Potency [8] 24.5 µM

CC(C)COC(=O)COc1cc(Cl)c(Cl)cc1Cl
inactive: Potency [1] | Potency [2] | outcome [3] | Potency [4]
active: Potency [6] 8.91 µM | Potency [10] 31.6 µM

O=C1c2ccccc2C(=O)c2c(O)ccc(O)c21
inactive: Potency [1] | Potency [2] | outcome [3] | Potency [4] | Potency [5] | Potency [6] | Potency [7] | Potency [8] | Potency [9]
active: Potency [10] 3.17 µM

COC(OC)OC
inactive: Potency [1] | Potency [2] | outcome [3] | Potency [4] | Potency [5] | Potency [6] | Potency [7] | Potency [10] | Potency [8] | Potency [9]

CCCCCCCCCCCCCCN(C)C
inactive: caspase activation [1] 1.09% [at 19 µM] | activity change, negative = cytotoxicity [2] 2.75% [at 19 µM] | caspase-3/7 activation [3] -1.58% [at 19 µM] | activity change, negative = cytotoxicity [4] -7.71% [at 19 µM] | activity change, negative = inhibition [5] -19.3% [at 23.6 µM] | activity change, negative = inhibition [7] -16.9% [at 23.6 µM] | activity change, negative = inhibition [8] -0.651% [at 15.8 µM] | activity change, negative = inhibition [9] -11.1% [at 23.6 µM]
